The panel holds about 79,000 compounds, 15% with a hit somewhere; the sample as a whole holds those more often. Calls of active or inactive are those of the source. No stated cut-off is given here; in the data, active means growth inhibition above about 70%; inactive means the rest.
Tests used:
[1] = NCI Yeast Anticancer Drug Screen. Data for the mec2-1 strain (AID 157); conditions: S. cerevisiae mec2-1 strain, stronger effect = higher value
Procedure, shortened: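 Using mec2-1 yeast: add compound, measure growth, express inhibition versus vehicle-treated cultures.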

[2] = NCI Yeast Anticancer Drug Screen. Data for the rad14 strain (AID 159);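 further: 0% = growth of vehicle-treated control cultures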; conditions: S. cerevisiae rad14 strain growth inhibition, stronger effect = higher value
Procedure, shortened: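 Inhibition of growth is reported for a repair-deficient yeast mutant following compound treatment, calculated relative to cultures that received vehicle.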

[3] = NCI Yeast Anticancer Drug Screen. Data for the sgs1 mgt1 strain (AID 161);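 further: 0% = growth of cultures given vehicle only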; conditions: S. cerevisiae sgs1 mgt1 strain, stronger effect = higher value
Procedure, shortened: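 This yeast growth screen uses a strain with defined DNA-repair lesions; compound-treated growth is compared with vehicle-treated growth.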

[4] = NCI Yeast Anticancer Drug Screen. Data for the CLN2oe strain (AID 163);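 further: 0% = growth of vehicle-only control cultures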; conditions: S. cerevisiae CLN2oe strain, stronger effect = higher value
Procedure, shortened: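 Whole-cell yeast growth assay. A strain engineered for altered cell-cycle control received compound, and inhibition relative to vehicle-treated cultures was recorded.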

[5] = NCI Yeast Anticancer Drug Screen. Data for the cln2 rad14 strain (AID 165);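 further: 0% = growth equal to vehicle treated cultures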; conditions: S. cerevisiae cln2 rad14 strain, stronger effect = higher value
Procedure, shortened: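 Yeast strain cln2 rad14, bearing defects in cell cycle control and DNA repair, serves as the test system; values reflect growth inhibition compared with vehicle.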

[6] = NCI Yeast Anticancer Drug Screen. Data for the bub3 strain (AID 167); conditions: S. cerevisiae bub3 mutant strain, stronger effect = higher value
Procedure, shortened: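 Mutant yeast screening strain plus compound; vehicle-treated cultures serve as the 0% inhibition reference.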

[7] = NCI Yeast Anticancer Drug Screen. Data for the wt2 strain (AID 169); conditions: S. cerevisiae wt2 strain growth inhibition, stronger effect = higher value
Procedure, shortened: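 Treated yeast vs. vehicle-treated yeast: growth inhibition determined.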

[8] = NCI Yeast Anticancer Drug Screen. Data for the mlh1 strain (AID 171);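 further: 0% = growth of vehicle-treated control cultures of the same strain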; conditions: S. cerevisiae mlh1 strain growth inhibition, stronger effect = higher value
Procedure, shortened: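 A yeast strain with a defined genetic lesion serves as the test organism. Cultures receive compound or vehicle, and growth is measured.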

[9] = NCI Yeast Anticancer Drug Screen. Data for the sgs1 strain (AID 173);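 further: 0% = growth of vehicle-only control cultures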; conditions: S. cerevisiae sgs1 mutant, stronger effect = higher value
Procedure, shortened: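 A genetically defined yeast mutant is incubated with the test compound, and its growth is compared to that of the same strain given vehicle.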

[10] = NCI Yeast Anticancer Drug Screen. Data for the mlh1 rad18 strain (AID 175); conditions: S. cerevisiae mlh1 rad18 strain growth inhibition, stronger effect = higher value
Procedure, shortened: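 Steps: expose repair-defective yeast to compound; measure growth; express inhibition against vehicle-treated controls.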

[11] = NCI Yeast Anticancer Drug Screen. Data for the rad18 strain (AID 177); conditions: S. cerevisiae rad18 mutant growth inhibition, stronger effect = higher value
Procedure, shortened: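 Measured value is growth inhibition of a yeast strain bearing a DNA repair alteration, referenced to vehicle-treated cells.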

[12] = NCI Yeast Anticancer Drug Screen. Data for the wt1 strain (AID 149);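 further: 0% = growth of vehicle-treated wt1 cultures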; conditions: S. cerevisiae wt1 strain (SPY 50644) growth inhibition, stronger effect = higher value
Procedure, shortened: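 Each compound is tested on wt1 yeast and the loss of growth versus vehicle gives the inhibition value.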

[13] = NCI Yeast Anticancer Drug Screen. Data for the rad50EPP+ strain (AID 151);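 further: 0% = growth of vehicle-treated control cultures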; conditions: S. cerevisiae rad50 mutant strain, stronger effect = higher value
Procedure, shortened: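 Read-out is yeast growth inhibition relative to vehicle; cells used were the rad50EPP+ strain.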

[14] = NCI Yeast Anticancer Drug Screen. Data for the mgt1 strain (AID 153); conditions: S. cerevisiae mgt1 mutant growth inhibition, stronger effect = higher value
Procedure, shortened: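 Measured: inhibition of mgt1 yeast growth by compound, normalized to vehicle-treated cultures.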

[15] = NCI Yeast Anticancer Drug Screen. Data for the rad50 strain (AID 155);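 further: 0% = growth of vehicle-only cultures of the same strain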; conditions: S. cerevisiae rad50 strain growth inhibition, stronger effect = higher value
Procedure, shortened: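 Vehicle-treated cultures provide the reference for the growth inhibition reported for compound-exposed, repair-deficient yeast.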

[16] = at 5.0 µM (retest, dose inferred, filed as 0.5)
[17] = at 50.0 µM (retest, dose inferred, filed as 5.0)

Measured: growth inhibition

CN(C)CCNC(=O)c1cccc2nc3c(ccc4ccccc43)nc12
inactive: [2]; at 1.2 µM -2% | [2]; at 3.7 µM 2% | [2]; at 11.0 µM 14% | [2]; at 33.0 µM 50% | [3]; [16] 3% | [3]; [17] 37% | [3]; at 50.0 µM 40.2% | [4]; at 1.2 µM -5% | [4]; at 3.7 µM -1% | [4]; at 11.0 µM -2% | [4]; at 33.0 µM 18% | [5]; [16] 4% | [5]; [17] 57% | [5]; at 50.0 µM 26.9% | [6]; at 1.2 µM 1% | [6]; at 3.7 µM 3% | [6]; [16] -40% | [6]; at 11.0 µM 5% | [6]; at 33.0 µM 24% | [6]; [17] 43% | [6]; at 50.0 µM 24.1% | [7]; at 1.2 µM -2% | [7]; at 3.7 µM 6% | [7]; at 11.0 µM -2% | [7]; at 33.0 µM 13% | [8]; at 1.2 µM -1% | [8]; at 3.7 µM 0% | [8]; at 11.0 µM 3% | [8]; at 33.0 µM 28% | [9]; at 1.2 µM -4% | [9]; at 3.7 µM -4% | [9]; at 11.0 µM 1% | [9]; at 33.0 µM 30% | [10]; [16] 7% | [11]; at 1.2 µM -2% | [11]; at 3.7 µM 2% | [11]; at 11.0 µM 11% | [11]; at 33.0 µM 61%
active: [1]; at 100.0 µM 94% | [2]; at 100.0 µM 99% | [4]; at 100.0 µM 72% | [6]; at 100.0 µM 97% | [7]; at 100.0 µM 92% | [8]; at 100.0 µM 98% | [9]; at 100.0 µM 98% | [10]; [17] 92% | [10]; at 50.0 µM 90.2% | [11]; at 100.0 µM 99%

C[n+]1c(-c2ccc(NC(=O)c3ccc(C(=O)Nc4ccc(-c5cn6ccccc6[n+]5C)cc4)cc3)cc2)cn2ccccc21
active: [12]; at 33.0 µM 70% | [12]; at 100.0 µM 92% | [13]; at 33.0 µM 77% | [13]; at 100.0 µM 88% | [14]; at 33.0 µM 85% | [14]; at 100.0 µM 92% | [15]; at 33.0 µM 76% | [15]; [17] 98% | [15]; at 50.0 µM 74.8% | [15]; at 100.0 µM 91% | [1]; at 33.0 µM 82% | [1]; [17] 98% | [1]; at 100.0 µM 96% | [2]; at 33.0 µM 84% | [2]; at 100.0 µM 96% | [3]; [17] 97% | [4]; at 100.0 µM 89% | [5]; [17] 96% | [6]; at 33.0 µM 83% | [6]; [17] 97% | [6]; at 100.0 µM 93% | [7]; at 33.0 µM 84% | [7]; at 100.0 µM 94% | [8]; at 33.0 µM 89% | [8]; at 100.0 µM 94% | [9]; at 33.0 µM 83% | [9]; at 100.0 µM 93% | [10]; [17] 98% | [10]; at 50.0 µM 75.5%
inactive: [12]; at 1.2 µM 5% | [12]; at 3.7 µM 3% | [12]; at 11.0 µM 13% | [13]; at 1.2 µM -23% | [13]; at 3.7 µM -6% | [13]; at 11.0 µM 36% | [14]; at 1.2 µM 3% | [14]; at 3.7 µM 2% | [14]; at 11.0 µM 20% | [15]; at 1.2 µM 3% | [15]; at 3.7 µM 4% | [15]; [16] 16% | [15]; at 11.0 µM 17% | [1]; at 1.2 µM 4% | [1]; at 3.7 µM 9% | [1]; [16] 5% | [1]; at 11.0 µM 30% | [1]; at 50.0 µM 56.5% | [2]; at 1.2 µM -2% | [2]; at 3.7 µM -2% | [2]; at 11.0 µM 13% | [3]; [16] 15% | [3]; at 50.0 µM 64.5% | [4]; at 1.2 µM -1% | [4]; at 3.7 µM -4% | [4]; at 11.0 µM 18% | [4]; at 33.0 µM 66% | [5]; [16] 32% | [5]; at 50.0 µM 51.5% | [6]; at 1.2 µM -3% | [6]; at 3.7 µM 9% | [6]; [16] 37% | [6]; at 11.0 µM 30% | [6]; at 50.0 µM 57.6% | [7]; at 1.2 µM 4% | [7]; at 3.7 µM 2% | [7]; at 11.0 µM 18% | [8]; at 1.2 µM 2% | [8]; at 3.7 µM 1% | [8]; at 11.0 µM 23% | [9]; at 1.2 µM -2% | [9]; at 3.7 µM 1% | [9]; at 11.0 µM 29% | [10]; [16] 52%

From PubChem BioAssay (NCI)
